Reference: ChEMBL document CHEMBL4513216, “Probing the Open Global Health Chemical Diversity Library for Multistage-Active Starting Points for Next-Generation Antimalarials” (ACS Infect Dis, 2020)
Hit rate of the full screen: of about 68,000 compounds, about 2,700 (4%) showed an effect of 50% or more. The sample as a whole holds a higher share of strong results than the screen did.

Test system: Plasmodium berghei
Experiment: Screen against P. berghei liver stage (PbLuc), transformed with Luciferase, at 2uM
Format: functional, HepG2
Details: tested at 2 uM

Structure (SMILES) | INHIBITION [%]
Cc1cc(C)n(CC2CCCN2CC(=O)Nc2nncs2)n1 (stereo not given) | 37.08
CNc1nc(C(=O)N2CCN(c3cc(C)nc(C)c3)CC2)cs1 | 7.64
Cc1cc(C(=O)NC2(c3ccc(Br)cc3)CC2)n(C)n1 | -25.71
CNC(=O)CN1CCOCC2(CN(CCC(F)(F)F)CCO2)C1 (stereo not given) | 53.46
CCOc1ccccc1NC(=O)CN(C)Cc1ccccc1Cl | 55.73
COCc1cnc2n1CCN(C(=O)c1cc3ccccc3o1)C2C (stereo not given) | -29.49
Cc1nn(C)c2ncnc(N3CCCC(OCc4ccccn4)C3)c12 (stereo not given) | 10.23
Cc1nc2ccccc2n1CCNCc1cccc(O)c1 | 54.47
CN1CCN(C2COC3(CCN(Cc4ccc(F)cc4)CC3)C2)CC1 (stereo not given) | -0.38
Fc1ccc(C2CN(CCc3ccncc3)CCO2)cc1 (stereo not given) | 13.26
CCc1ccc(CN2CCN(c3cccc(OC)c3)C(=O)C2)nc1 | -18.92
COc1ccc2cc(C(=O)N3CCCC(n4ccnc4C)C3)[nH]c2c1 (stereo not given) | -47.33
CCn1ncc2c1C(COCC1CC1)N(Cc1ccccn1)CC2 (stereo not given) | 1.74
COc1ccc(CNC(=O)N2CCCC(Nc3ccccc3)C2)cn1 (stereo not given) | 17.48
CC(=O)N1CCN(C(=O)NC(C)Cn2ccnc2)CC1 (stereo not given) | 14.47
CNC(=O)[C@H]1C[C@H]2OCC[C@H]2N(CC2CCOCC2)C1 | -14.24
CC(C)C(C(=O)N1CCCN(c2nccs2)CC1)n1cncn1 (stereo not given) | 15.47
CCN(CC)CC1CN(Cc2ccc(C)s2)Cc2nccn2C1 (stereo not given) | -0.18
CC(NC(=O)CSCC(N)=O)c1ccccc1Oc1ccccc1 (stereo not given) | 51.7
O=C1NCCN1C1CCN(Cc2nc(-c3ccccc3)no2)CC1 | 64.16
CCCOc1cc(C)ccc1NC(=O)N(C)Cc1cnn(C)c1 | -31.72
CC(C)(C(=O)N1CCC(CS(N)(=O)=O)CC1)c1ccccc1F | 30.06

Structure (SMILES) | INHIBITION [%]
O=C([C@H]1C[C@H]2OCC[C@H]2N(CC2CCOCC2)C1)N1CCCC1 | 58.93
CN(C)C(=O)N1CC(C(=O)NCC2CC2)C2(CCOCC2)C1 (stereo not given) | 55.92
Cc1nc(CNCc2ccc(OC34CCCN(CC3)C4)cc2)n[nH]1 (stereo not given) | -2.62
Cc1noc2ncc(C(=O)NCC3CCN(C(C)C)C3)cc12 (stereo not given) | -5.2
C=C(C)COc1ccccc1C(=O)NCCCc1nnn[nH]1 | -24.7
CCn1cnnc1Cn1cccc(C(F)(F)F)c1=O | 62.01
CC(C)c1noc(CCC(=O)NC2CCS(=O)(=O)C2)n1 (stereo not given) | 17.19
CC(C)Oc1ncnc2c1CCN(Cc1ccco1)CC2 | 27.44
CC(C)(C)c1ccc2c(c1)CCN2C(=O)c1ccc(=O)[nH]n1 | -6.69
CCn1cc(NC(=O)c2cccc(OCC(F)(F)F)n2)cn1 | -44.13
COCC1CN(c2ccc(C#N)c(Cl)c2)CCO1 (stereo not given) | 2.69
O=C(COc1cc(Cl)cc(Cl)c1)NCc1nncn1C1CC1 | -13.8
CNC(=O)NCC(=O)N1CCCC1Cc1cccc(F)c1 (stereo not given) | 41.21
CN(C)[C@@H]1CN(C(=O)Cc2ccsc2)[C@@H]2CCCO[C@H]12 | 16.63
CC(C)c1ncc2c(n1)CN(CC(=O)Nc1ccncc1)CC2 | -36.7
COCCNC(=O)C(C)N1CCN(C)CC1 (stereo not given) | 7.9
Nc1nc(CCC(=O)N2C[C@H](c3ccccc3)[C@@H](N)C2)cs1 | -10.1
CC(=O)NC1CCCN(Cc2ccc(OCc3ccccn3)cc2)C1 (stereo not given) | 57.92
Cc1ccc(-n2ccnc2)c(C(=O)NCCOCC(F)(F)F)c1 | 16.98
c1ccc(CCN2CCN(c3ccc4nncn4n3)CC2)nc1 | -59.79
OC1CCN(Cc2c(-c3ccco3)[nH]c3ncccc23)CC1 | 8.09
Cc1ccc(N2CC3(COCCN(Cc4nccs4)C3)OCC2=O)s1 (stereo not given) | 58

Structure (SMILES) | INHIBITION [%]
COc1cc(C(=O)N2CCC(c3n[nH]c(C4CC4)n3)CC2)ccc1C | 10.5
CCC[C@H]1CN(C(=O)Cn2ccccc2=O)C[C@@H]1NS(C)(=O)=O | 5.21
CCOCC(=O)Nc1cccc(Oc2ccccn2)c1 | 67.68
CCn1c(NCc2ccccn2)nc2c(C)nn(C)c2c1=O | 50.9
Cn1cc(C(=O)N2C[C@H]3CC(Oc4ccccc4)C[C@H]3C2)cn1 (stereo not given in full) | -36.58
Cc1ccc([C@]2(O)CC[C@H]3CN(Cc4cccnc4)C[C@H]32)nc1 | 12.16
Cc1ccc([C@]2(O)CC[C@H]3CN(Cc4cccc(Cl)c4Cl)C[C@H]32)nc1 | 45.82
O=C([C@@H]1COC[C@H]2CN(C3CCOCC3)C[C@H]21)N1CCCO1 | 35.15
CC(C)C(=O)N1CCCC12CCCN(C(=O)c1ccno1)C2 (stereo not given) | 8.34
COC(=O)CNC(=O)CSCc1nc(O)c2cc(C)sc2n1 | -2.99
Nc1ncc(C(=O)N2CCC3(CCCO3)CC2)c(-c2ccccc2)n1 | 14.83
O=C([C@H]1C[C@H]2OCC[C@H]2N(CC2CCOCC2)C1)N1CCCCO1 | 26.31
CC(NC(=O)Cn1cccn1)c1ccc2c(c1)OCCO2 (stereo not given) | 21.39
Cc1csc(CNC(=O)NC(C)c2ccc3c(c2)OCCO3)n1 (stereo not given) | 39.83
O=C(C1CCC1)N1CCCC(c2ccnc(Nc3cnccn3)n2)C1 (stereo not given) | 57.82
CCCS(=O)(=O)N(C)C(=O)CCc1ccsc1 | 8.59
O=C(COc1cccc2c1CCC2=O)NCCc1cccs1 | -27.22
CC(C)NC(=O)C1CN(C(=O)N(C)C)CC12CCOCC2 (stereo not given) | 58.87
Fc1cccc(Cl)c1Cn1ncnc1CSCCN1CCCC1 | 2.76
CC(COCC(F)(F)F)NC(=O)c1ccc(-c2ccco2)[nH]c1=O (stereo not given) | 69.67
CSc1ccc(CN2C[C@@H]3CC[C@@](O)(c4ccc(C)cn4)[C@@H]3C2)cc1 | 61.3
O=C(c1cnccn1)N1CCCC(Cc2cccc3ncccc23)C1 (stereo not given) | -3.58

Structure (SMILES) | INHIBITION [%]
CC(CC(=O)NS(=O)(=O)c1ccc2c(c1)OCCO2)c1ccc(F)cc1 (stereo not given) | 61.3
CC(C)(CN)NS(=O)(=O)c1cccc(F)c1F | -6.69
OC[C@H]1CN(Cc2c(Cl)cncc2Cl)C[C@H]1CN1CCCCCC1 | -34.9
CC(NCc1cnc(N2CCOCC2)nc1)c1ccc(Cl)s1 (stereo not given) | -62.93
O=C(CC1CCC1)N1CCCC(CO)(CC2CC2)C1 (stereo not given) | -12.89
CN(Cc1ccon1)C(=O)C1CC(=O)N(Cc2ccncc2)C1 (stereo not given) | 15.96
CC(C)(C)c1n[nH]c(C2CN(C(=O)CCc3ccco3)CCO2)n1 (stereo not given) | 0.74
c1cnc(N2C[C@H]3CCN(CCN4CCCC4)C[C@H]3C2)cn1 | -27.22
CS(=O)(=O)NC1CCN(Cc2ccc(OCc3ccccn3)cc2)CC1 | -15.64
Cn1nc(C(C)(C)C)cc1NC(=O)Cn1ccnc1 | -24.02
Cc1ccc(N2CC3(COCCN(Cc4ccncc4)C3)OCC2=O)s1 (stereo not given) | -37.34
CC(=O)N(Cc1ncc(C)o1)C1CCN(Cc2ccccc2F)C1 (stereo not given) | 20.35
O[C@]12CCNC[C@H]1CN(c1ccnc3ccccc13)CC2 | 16.35
CN(Cc1ccco1)C(=O)c1ccc(=O)n(C)c1 | 1.13
O=S(=O)(c1ccccc1)N1CCC2(CCCN2Cc2ccc(Cl)cc2)C1 (stereo not given) | -28.17
CCc1noc(CS(=O)(=O)c2cccc(OC)c2)n1 | 38.33
COCCC(=O)N1CCCC1c1nccc(C)n1 (stereo not given) | -17.21
O=C([C@H]1C[C@H]2OCC[C@H]2N(CC2CC2)C1)N1CCCC1 | 63.14
C[C@@H]1CN(S(=O)(=O)N2CCCCCC2)C[C@@]1(O)C1CCC1 | 6.68
CCOc1ccccc1NC(C)C(=O)N(C)Cc1cccc(F)c1 (stereo not given) | 4.8
C[C@@H]1CN(C2CCN(c3ccccc3F)CC2)C[C@]1(C)O | 43.44
Cc1nc(C)c(CN2CCC(N(C)Cc3nnc(C4CC4)o3)C2)s1 (stereo not given) | 37.9

Structure (SMILES) | INHIBITION [%]
c1cc(CN2CCC(Cc3noc(C4CC4)n3)CC2)c2c(c1)OCO2 | 71.06
O=C(c1ccc(F)cc1)N1C[C@@H]2COC[C@]2(COc2cccnc2)C1 | -55.8
O=C(Cn1cccnc1=O)NCCc1ccc2c(c1)OCCO2 | 0.9
CCc1cccnc1NCc1cnc(N2CCOCC2)nc1 | -20.29
CN(C)c1ncccc1NC(=O)COCC1CC1 | 64.35
CCc1ccc(OCCn2cccn2)cc1 | -3.72
CC(C)(C)c1nnc(CN2CCCC2Cn2cncn2)o1 (stereo not given) | -13.06
CC1CCCN(CCCNC(=O)Cc2csc(-c3ccoc3)n2)C1 (stereo not given) | 50.61
CCC(C)(CC(=O)OC)NC(=O)c1ccc(C(C)=O)cc1 (stereo not given) | 27.85
Cn1c(CC2CCS(=O)(=O)C2)nnc1SCCOc1cccc(Cl)c1 (stereo not given) | 42.62
CNS(=O)(=O)c1ccsc1C(=O)OC | -12.44
CC(=O)c1cc(C(=O)NC2(c3ccccc3)CCC2)n(C)c1 | 10.43
N#Cc1ccc(N2CCC3(CC2)CC(N2CCOCC2)CO3)cc1 (stereo not given) | -0.69
O=c1ccc2c([nH]1)CCN(S(=O)(=O)c1ccc3c(c1)OCCO3)C2 | 14.45
COc1ccc(CN2CCC3(CC(=O)N(c4cccc(F)c4)C3)C2)cc1 (stereo not given) | 40.4
O=C(c1cc(C2CC2)[nH]n1)N1CCN(Cc2ccsc2)CC1 | 44.43
COCC1CC2(CCN(S(=O)(=O)C3CC3)CC2)CN1c1ncccn1 (stereo not given) | 15.39
Cc1cc(NC(=O)CN2CCCCC2Cn2nc(C)nc2C)on1 (stereo not given) | 27.5
O=C(c1ccsc1)N1C[C@H]2CN(Cc3cccnc3)C(=O)[C@H]2C1 | 18.91
COc1nccnc1N1CCCC2(C1)C(=O)N(C)c1ccccc12 (stereo not given) | -8.8
Fc1ccc(F)c(CN2CCC(c3cc4ncccc4cn3)CC2)c1 | -20.28
COc1cc2c(cc1C(=O)N1CC(c3ccncc3)C1)CCC2 | 51.96
